In general, AC50 refers to the midpoint of the concentration-response curve, whichever way the signal moves.

Records with an inconclusive call do not appear. Active and inactive are the calls of the source. Rule for the calls, unless noted: active = hit-call score of the fitted dose curve at least 0.9, where 1 is the maximum; inconclusive = response in the unintended direction; inactive = score below 0.9.

Assay [1] can be described thus: Tanguay_ZF_120hpf_YSE_legacy: (Legacy) Oregon State University Tanguay Lab 120 Hour Post-fertilization zebrafish Assay for Yolk Sac Edema (AID 2283634). In a few lines:
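Dechorionated Tropical 5D wild-type zebrafish embryos were exposed statically, one per well, from 6 to 120 hpf at 28C in 0.64% DMSO. Yolk sac edema was scored present/absent by brightfield at 120 hpf, and dead embryos were excluded.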

Assay [2] in a line: Tanguay_ZF_120hpf_AXIS_legacy: (Legacy) Oregon State University Tanguay Lab 120 Hour Post-fertilization zebrafish Assay for Body Axis Malformation (AID 2283635). In a few lines:
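Dechorionated wild-type Tropical 5D zebrafish embryos, one per well, statically exposed from 6 hpf to 120 hpf at 28C in 0.64% DMSO final. Body axis malformation scored present/absent by brightfield microscopy at 120 hpf; dead embryos excluded.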

Assay [3] can be described thus: Tanguay_ZF_120hpf_EYE_legacy: (Legacy) Oregon State University Tanguay Lab 120 Hour Post-fertilization zebrafish Assay for Eye Malformation (AID 2283636).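 Note: binary presence or absence of eye malformation scored by brightfield in 120 hpf larvae.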 An outline of the steps: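 Static waterborne exposure of dechorionated zebrafish embryos (strain Tropical 5D), 6 to 120 hpf, sealed plates at 28C, 0.64% DMSO vehicle. Eye malformation is scored as a binary endpoint, with gain of signal analysed relative to DMSO.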

Assay [4] in a line: Tanguay_ZF_120hpf_SNOU_legacy: (Legacy) Oregon State University Tanguay Lab 120 Hour Post-fertilization zebrafish Assay for Snout Malformation (AID 2283637). In a few lines: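 Dechorionated zebrafish, individually housed from 6 hpf in covered, sealed wells at 28C with 0.64% DMSO vehicle, were examined at 120 hpf for snout malformation. Responses were binary and analysed positive-direction relative to DMSO.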

A short description of assay [5]: Tanguay_ZF_120hpf_JAW_legacy: (Legacy) Oregon State University Tanguay Lab 120 Hour Post-fertilization zebrafish Assay for Jaw Malformation (AID 2283638). In a few lines:
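Dechorionated Tropical 5D wild-type zebrafish embryos, one per well, exposed statically from 6 hpf to 120 hpf at 28C in 0.64% DMSO. Jaw malformation was scored by brightfield microscopy as present or absent. It was not scored in dead embryos.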

Assay [6] can be described thus: Tanguay_ZF_120hpf_OTIC_legacy: (Legacy) Oregon State University Tanguay Lab 120 Hour Post-fertilization zebrafish Assay for Otic Vesicle Malformation (AID 2283639). In a few lines: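 Binary scoring of otic vesicle defects at 120 hpf in zebrafish (Tropical 5D) held under static exposure at 28C, sealed and shaded, with final DMSO 0.64%. Embryos dying by 24 or 120 hpf excluded; fitted positively against DMSO.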

The nature of assay [7]: Tanguay_ZF_120hpf_PE_legacy: (Legacy) Oregon State University Tanguay Lab 120 Hour Post-fertilization zebrafish Assay for Pericardial Edema (AID 2283640). In a few lines:
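Tropical 5D wild-type zebrafish embryos were statically exposed until 120 hpf at 28C, with 0.64% DMSO final. Pericardial edema was scored by brightfield as present or absent; endpoints were not scored in dead embryos.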

Assay [8] can be described thus: Tanguay_ZF_120hpf_BRAI_legacy: (Legacy) Oregon State University Tanguay Lab 120 Hour Post-fertilization zebrafish Assay for Brain Malformation (AID 2283641). An outline of the steps:
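Tropical 5D wild-type zebrafish embryos exposed statically until 120 hpf at 28C, 0.64% DMSO final, sealed and dark. Brain malformation scored present/absent by brightfield at 120 hpf; dead embryos excluded. Trimethyltin chloride 5uM positive control.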

A short description of assay [9]: Tanguay_ZF_120hpf_SOMI_legacy: (Legacy) Oregon State University Tanguay Lab 120 Hour Post-fertilization zebrafish Assay for Somite Malformation (AID 2283647). In a few lines: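 Dechorionated Tropical 5D wild-type zebrafish embryos, one per well from 6 hpf, statically exposed at 28C to 120 hpf in 0.64% DMSO; somite malformation scored present/absent by brightfield; trimethyltin 5 uM positive control; dead embryos not scored.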

The nature of assay [10]: Tanguay_ZF_120hpf_PFIN_legacy: (Legacy) Oregon State University Tanguay Lab 120 Hour Post-fertilization zebrafish Assay for Pectoral Fin Malformation (AID 2283648).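 Note: each larva judged yes or no for fin defect by brightfield with dead larvae skipped.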 An outline of the steps: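 Scoring of pectoral fin malformation was binary, made at 120 hpf on larvae exposed statically from 6 hpf after enzymatic chorion removal. Activity was fitted upward relative to DMSO controls at 0.64% (vol/vol).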

The nature of assay [11]: Tanguay_ZF_120hpf_CFIN_legacy: (Legacy) Oregon State University Tanguay Lab 120 Hour Post-fertilization zebrafish Assay for Caudal Fin Malformation (AID 2283649). In a few lines:
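Dechorionated Tropical 5D wild-type embryos, one per well from 6 hpf, static exposure to 120 hpf at 28C in 0.64% DMSO. Caudal fin malformation scored by brightfield as present/absent; not scored in dead embryos.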

A short description of assay [12]: Tanguay_ZF_120hpf_PIG_legacy: (Legacy) Oregon State University Tanguay Lab 120 Hour Post-fertilization zebrafish Assay for Pigmentation Malformation (AID 2283650). In a few lines:
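Endpoint is incidence of abnormal pigmentation at 120 hpf in dechorionated 5D zebrafish exposed singly from 6 hpf at 28C, DMSO vehicle at 0.64%. Embryos dying by 24 or 120 hpf are excluded from scoring.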

Assay [13] can be described thus: Tanguay_ZF_120hpf_CIRC_legacy: (Legacy) Oregon State University Tanguay Lab 120 Hour Post-fertilization zebrafish Assay for Circulatory Malformation (AID 2283651). In a few lines: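 Binary circulatory malformation call at 120 hpf by brightfield imaging of zebrafish larvae; chorion removed at 4 hpf, static exposure from 6 hpf in sealed dark plates at 28C, final DMSO 0.64%; non-mortality endpoints skipped if embryo died.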

The nature of assay [14]: Tanguay_ZF_120hpf_SWIM_legacy: (Legacy) Oregon State University Tanguay Lab 120 Hour Post-fertilization zebrafish Assay for Swim Bladder Malformation (AID 2283654).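 Note: swim bladder malformation in each larva scored yes or no under brightfield.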 An outline of the steps:
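Static waterborne exposure of single dechorionated Tropical 5D zebrafish embryos, 6–120 hpf, 28C, 0.64% DMSO final. Read-out: swim bladder malformation, present/absent, relative to DMSO negative control; trimethyltin chloride 5uM served as positive control.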

A short description of assay [15]: Tanguay_ZF_120hpf_TRUN_legacy: (Legacy) Oregon State University Tanguay Lab 120 Hour Post-fertilization zebrafish Assay for Truncated Body (AID 2283655). An outline of the steps:
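Dechorionated Tropical 5D wild-type embryos placed singly from 6 hpf and statically exposed to 120 hpf at 28C, final DMSO 0.64%. Truncated body scored as present/absent by brightfield; not scored in dead embryos.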

Assay [16] in a line: Tanguay_ZF_120hpf_NC_legacy: (Legacy) Oregon State University Tanguay Lab 120 Hour Post-fertilization zebrafish Assay for Notochord and Tail Malformation (AID 2283656). In a few lines: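 Binary scoring of notochord distortion by brightfield microscopy; embryos dying were not scored. Wild-type Tropical 5D embryos, chorion removed, exposed singly and statically from 6 to 120 hpf, 28C, sealed, 0.64% DMSO.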

Assay [17] in a line: Tanguay_ZF_120hpf_TR_legacy: (Legacy) Oregon State University Tanguay Lab 120 Hour Post-fertilization zebrafish Assay for Touch Response (AID 2283667). An outline of the steps:
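Readout is presence or absence of touch response in 120 hpf zebrafish larvae, assessed by brightfield observation after continuous static exposure at 28C. Final vehicle was 0.64% (vol/vol) DMSO.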

A short description of assay [18]: CCTE_Padilla_ZF_144hpf_TERATOSCORE: (Legacy) CCTE's 144 Hour Post-fertilization zebrafish Assay Teratoscore, Padilla Lab (AID 2283679; active = hit-call score of the fitted dose curve at least 0.9, where 1 is the maximum; inactive = score below 0.9;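 note: zebrafish embryos with chorions exposed by immersion from 6-8 hpf to 5 dpf with daily renewal; teratogenicity score from eye scoring of death hatching and malformations at 144 hpf; higher score means more developmental defects relative to DMSO baseline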). In a few lines: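 Larvae scored by eye at 144 hpf for death, hatching and malformations after a day in clean Hanks'. Before that, daily-renewed exposure at 80 uM (0.4% DMSO, 26C) from roughly 6-8 hpf through 5 dpf, 4 embryos per chemical.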

Assay [19] is described as follows: Tanguay_ZF_120hpf_ActivityScore_legacy: (Legacy) Oregon State University Tanguay Lab 120 Hour Post-fertilization zebrafish Assay Score for Activity (AID 2283742). In a few lines: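 In this whole-embryo screen, dechorionated zebrafish were exposed from 6 hpf until 120 hpf at 28C under a 0.64% DMSO vehicle. Developmental malformations and death were recorded by brightfield microscopy as binary endpoints.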

Assay [20] is described as follows: STM_H9_OrnithineISnorm_perc: Stemina devTOX quickPredict H9 human embryonic stem cell (hESC)-based Assay for Ornithine (ORN) Metabolite Biomarker, Normalized (AID 2283712; active = hit-call score of the fitted dose curve at least 0.9, where 1 is the maximum; inactive = score below 0.9;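 note: ornithine released into spent medium during last day measured by mass spectrometry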). An outline of the steps: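 Ornithine in spent medium from the last 24 h of a 72 h exposure, deproteinised and quantified by UPLC-HRMS against an isotope-labelled internal standard, expressed relative to 0.1% DMSO. Pluripotent H9 cells; compound refreshed every 24 h.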

Regarding `O=C(CCl)c1ccccc1`, the result in assay [1], in assay [2], in assay [3], in assay [4], in assay [5] and in assay [6] was inactive. In addition, the compound was called inactive in assay [7], in assay [8], in [9], in [10], in assay [11] and in assay [12]. Further, the compound was classed as inactive in [13], in assay [14], in assay [15], in [16] and in [17]. Also, the AC50 in assay [18] is 4.85 µM (active); in assay [19], 1.45 µM (active).

Regarding `Cc1ccc(OP(=O)(Oc2ccc(C)cc2)Oc2ccc(C)cc2)cc1` (tested in a mixture with another compound), in [20], the result was inactive.
